Assay outcomes (PubChem)
CYP2C9 inhib: blockers of cytochrome P450 2C9 activity – biochemical, luminescence, ADME assay, primary screen; P11712; CYP2C9 Supersomes, luciferin-H conversion; inhibition, % at 5 µM; actives 20% (n = 96,000); AID 777, 2007;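 active = blocking of liver enzyme CYP2C9 beyond about 50% at 5 µM, limit read from the data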
CYP2C9 act: human CYP2C9 activators, primary screen, biochemical, luminescence; Cytochrome P450 2C9 (Homo sapiens), P11712; recombinant CYP2C9, luciferin-H conversion; stronger effect = higher value; factor 1 = untreated enzyme, 0 = blocked; activation factor at 5 µM; actives 1.4% (n = 96,000);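 active = activation factor of 2 or more for CYP2C9 at a 5 µM dose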;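 note: 0 = sulfaphenazole-blocked wells and 1 = vehicle-only wells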
Cav32 inh: Cav3.2 calcium influx blockers – cell-based, Fluo-4 calcium fluorescence, FDSS, MLSMR library, primary screen; Cav3.2-expressing cells; stronger effect = lower value; B-score at 10 µM; actives 4% (n = 100,000);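 active = single-dose well whose peak fluorescence ratio is a statistical outlier from its plate by either plate-standardised score or position-corrected B-score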
CYP2C19 inhib: blockers of cytochrome P450 2C19 activity – biochemical, luminescence, ADME assay, primary screen. P33261. CYP2C19 Supersomes, luciferin-H EGE luminescence, 30 min. inhibition, % at 5 µM. actives 21% (n = 96,000). AID 778, 2007;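 active = CYP2C19 inhibition above a set limit at 5 µM in the primary screen, cut at about 50% in these data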;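 note: plate controls were negative control wells for no effect and 2.5 mM tranylcypromine positive control for full effect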
CYP2C19 act: human CYP2C19 activators, primary screen, biochemical, luminescence | AID 1025, 2008 | 96,000 tested, under 10 active | recombinant CYP2C19, luciferin-H EGE luminescence; stronger effect = higher value; 0 = fully inhibited enzyme, 1 = untreated enzyme | activation factor at 5 µM;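 active = activation factor of at least 2 at 5 µM in the primary screen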;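 note: 0 = wells with 2.5 mM tranylcypromine and 1 = vehicle-only wells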
Starred values were filed as active, the others as inactive; . = not tested or not shown. This is a sample that favours compounds with a hit; in the whole collection about 27% have one here.

SMILES | CYP2C9 inhib | CYP2C9 act | Cav32 inh | CYP2C19 inhib | CYP2C19 act
COc1ccc2c(c1)CC1(CN2C)C(=O)NC(=O)N(c2ccc(F)cc2)C1=O (centres undefined) | 71* | 0.3 | 0.54 | 19 | 0.8
COC(=O)C(O)(c1c(C)[nH]c2ccccc12)C(F)(F)F (centres undefined) | -2 | 1 | -1.6 | 39 | 0.6
CCOP(=O)(OCC)C(NC(=O)c1ccc(Cl)cc1)=C(Cl)Cl | 1 | 1 | 1.1 | 64* | 0.4
COC(=O)C1=C(c2cccc(OC)c2OC)C[C@@H]2CC[C@H]1N2C(=O)NCc1cccc2ccccc12 | . | . | -0.68 | . | .
Cn1c(O)c(C=NC2CC(C)(C)NC(C)(C)C2)c(=O)n(C)c1=O | 15 | 0.8 | -0.61 | 7 | 0.9
O=S1(=O)CC2(N3CCOCC3)CCCCCCC21 (centres undefined) | 1 | 1 | -0.039 | 18 | 0.8
O=C1NC(=O)C(CCc2ccncc2)(c2ccccc2)C(=O)N1 | 93* | 0.1 | -0.46 | 55* | 0.4
C=Cn1ccnc1P(=S)(c1nccn1C=C)C1CCCCC1 | 15 | 0.9 | -0.69 | 70* | 0.3
O=c1[nH]c(=S)n(Cc2ccco2)c(O)c1C=NCc1cccs1 | 59* | 0.4 | -1.3 | 23 | 0.8
O=C(Cn1nc(Cc2cccnc2)c2ccccc2c1=O)N1CCC2(CC1)OCCO2 | 80* | 0.2 | 0.037 | 22 | 0.8
COc1ccc2c(c1)CC1(CN2C)C(=O)NC(=O)N(c2ccc(C)cc2)C1=O (centres undefined) | 62* | 0.4 | 0.11 | 14 | 0.9
COc1ccc(P2(=O)Nc3ccccc3N2)cc1 | -3 | 1 | -2.1* | 4 | 1
C=C1C(=O)O[C@@H]2C[C@@H](C)[C@@H]3C4OC4C(=O)[C@@]3(C)[C@@H](O)[C@H]12 (some centres undefined) | . | . | -0.13 | . | .
CC(=NCCO)c1c(O)n(C2CCCCC2)c(=O)[nH]c1=O | 6 | 0.9 | 0.32 | 14 | 0.9
CC1(C)COC(Nc2ccc(Cl)cc2)=N1 | 0 | 1 | 0.84 | 39 | 0.6
CC(=NCc1cccnc1)c1c(O)n(-c2ccc(C)cc2)c(=O)[nH]c1=O | 13 | 0.9 | -0.4 | 22 | 0.8
CC(=NCc1ccco1)c1c(O)n(Cc2ccccc2)c(=O)[nH]c1=O | 29 | 0.7 | -0.051 | 21 | 0.8
Cc1ccc(CS(=O)(=O)CCC(=O)N2CCC3(CC2)OCCO3)cc1 | -17 | 1.2 | 0.18 | -18 | 1.2
CCOC(=O)c1c(C)n(Cc2ccco2)c2c1cc(O)c1ccccc12 | 82* | 0.2 | -0.75 | -2 | 1
Cc1ccc(S(=O)(=O)Cc2ccc(C(=O)N3CCC4(CC3)OCCO4)o2)cc1 | 70* | 0.3 | 0.022 | 62* | 0.4
C[C@H]1CCC[C@H](O)CCCCCc2cc(O)cc(O)c2C(=O)O1 | 44 | 0.6 | . | 81* | 0.2
Cc1ccc2c(c1)N(CCC(=O)N1CCC3(CC1)OCCO3)C(=O)C(C)O2 (centres undefined) | -30 | 1.3 | 0.21 | 89* | 0.1
CCC(=O)c1c(O)n(C2CCCCCC2)c(=O)[nH]c1=O | 20 | 0.8 | -2.1 | 18 | 0.8
Oc1ccc(C2NCc3ccccc3-n3cccc32)cc1Cl (centres undefined) | 89* | 0.1 | -1.6 | 98* | 0
Cc1cc(S(=O)(=O)NC(C)C)ccc1OCC(=O)N1CCN(Cc2ccc3c(c2)OCO3)CC1 | 59* | 0.4 | 0.84 | 63* | 0.4
SMILES | CYP2C9 inhib | CYP2C9 act | Cav32 inh | CYP2C19 inhib | CYP2C19 act
ClCCNc1nc2ccc(Cl)cc2[nH]1 | 12 | 0.9 | 0.21 | 27 | 0.7
CCOC(=O)c1ccc(NC(=O)c2c(O)[nH]c(=O)[nH]c2=O)cc1 | 12 | 0.9 | . | 12 | 0.9
NC(=O)c1cn(C2OC(CO)C(O)C2O)c2ncnc(N)c12 (centres undefined) | . | . | -4.7* | . | .
CCOC(=O)c1c(-n2c(C)cc(/C=C3\C(=O)NC(=O)N(C)C3=O)c2C)sc2c1CCCC2 | 71* | 0.3 | -4 | 43 | 0.6
O=c1cccc2n1CC1CC2CN(C(c2cccc(F)c2)c2sc3ncnn3c2O)C1 (centres undefined) | -24 | 1.2 | -0.07 | -18 | 1.2
CCCCCCCSc1cc(OC)c(CCN(C)C)cc1OC | -1 | 1 | . | 67* | 0.3
COc1ccc(C=O)cc1O | . | . | -0.052 | . | .
Cc1cc(NC(=O)COC(=O)c2c(C)nn(Cc3ccccc3Cl)c2Cl)no1 | -1 | 1 | -2.9 | 14 | 0.9
O=C1NCN(c2ccccc2)C12CCNCC2 | -6 | 1.1 | 0.11 | 89* | 0.1
c1cncc(C2CCCCN2Cc2ccc3c(c2)OCO3)c1 (centres undefined) | 20 | 0.8 | -0.23 | 97* | 0
O=C(NC[P+](=O)O)OCc1ccccc1 | -9 | 1.1 | -0.59 | 4 | 1
CC1(C)C(C(=O)NN2C(=O)c3ccccc3C2=O)C1(C)C | 2 | 1 | 0.04 | 20 | 0.8
O=C1C2CCCN2C(c2cccnc2)N1c1cccc(Cl)c1 (centres undefined) | 15 | 0.9 | . | 16 | 0.8
CCOC(=O)c1c(/N=C/c2c(O)n(-c3ccc(F)cc3)c(=S)[nH]c2=O)sc2c1CCCC2 | 37 | 0.6 | . | -10 | 1.1
COc1ccc(CN2CC3CC(C2)c2cccc(=O)n2C3)cc1OC (centres undefined) | 0 | 1 | -0.022 | -4 | 1
C1=C(CCNCc2ccccc2)CCCC1 | 19 | 0.8 | 1.1 | 70* | 0.3
NC1=Nc2ccccc2Oc2ccccc21 | 7 | 0.9 | . | -2 | 1
COc1cc(/C=C2\C(=O)NC(=O)N(c3ccccc3)C2=O)cc(OC)c1O | -32 | 1.3 | 0.42 | -8 | 1.1
C=CCN1C(=O)C2(C(C(=O)OCC)=C(N)Oc3ccccc32)c2c1c1ccccc1oc2=O (centres undefined) | 53* | 0.5 | -0.46 | 21 | 0.8
N#Cc1ccccc1Cn1cc(C(=O)c2cccs2)c2ccccc21 | 89* | 0.1 | -0.55 | 54* | 0.5
CC1(C)CC(=O)C(C2(O)C(=O)NC(=O)NC2=O)=C(O)C1 | 8 | 0.9 | -0.12 | 6 | 0.9
CC(=NCc1cccnc1)c1c(O)n(-c2ccccc2C)c(=O)[nH]c1=O | 60* | 0.4 | -0.022 | 84* | 0.2
COc1cccc(C2=NOC(C(=O)N3CCC4(CC3)OCCO4)C2)c1 (centres undefined) | -2 | 1 | 0.48 | 67* | 0.3
O=C(Cn1ncc2c3ccccc3n(Cc3ccc(F)cc3)c2c1=O)N1CCC2(CC1)OCCO2 | . | . | -8* | . | .
